Screening data deposited in PubChem BioAssay by several laboratories.
The list is not random: actives were taken first. Their share in the collection is about 1.6%.
PERK inhibitor: human PERK inhibition, primary cell-based screen; AID 1416; inhibition, % at 5.6 µM; CHO PERK-DD fusion, SEAP luminescence translation reporter; actives 0.17% (n = 220,000); Q9NZJ5;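 active = inhibition above the mean inhibition of all tested compounds plus 3 SD, set separately per screening campaign, cut at about 2.9% in these data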;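 also: PERK kinase domain activated by AP20187 dimerizer at 100 nM; 0% = DMSO with dimerizer and 100% = rapamycin at 8.4 µM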
PABP1 MLLE inh: inhibitors of microRNA-mediated deadenylation, human PABP1 MLLE binding. P11940. GST-MLLE / FITC-PAM2 fluorescence polarization. inhibition, % at 20 µM. actives 0.36% (n = 360,000). AID 588489; in the data active = inhibition above about 35%, passing the limit was not always enough;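 also: plate controls were DMSO wells with GST-MLLE for no effect and wells lacking GST-MLLE protein for full effect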
PABP FP inh: blocks human PABP binding to poly(A) RNA | P11940 | fluorescence polarization | inhibition, % at 35 µM | actives 1% (n = 290,000) | AID 2014;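 also: calls also rest on retests at 20 µM and on dose response follow-up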
eIF4E 4G PPI: inhibitors of eIF4E and eIF4G interaction in translation initiation | P63073+Q04637 | actives 0.37% (n = 220,000) | inhibition, % at 21.7 µM | TR-FRET eIF4E-eIF4GI(517-606) binding, 2 h | AID 782;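 active = inhibition above about 30%, limit read from the data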;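 also: 0% = full FRET control wells and 100% = background wells lacking eIF4GI fragment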
eIF4H FP inh: inhibitors of RNA binding by human eIF4H | Q15056 | eIF4H fluorescence polarization binding assay | inhibition, % at 35 µM | actives 0.94% (n = 290,000);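 also: calls also rest on retests at 20 µM and on dose response follow-up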
Active calls of the source: *; [ ] = another dose, or the depositor's remark. Unless noted, no rule for the calls is given here.

O=c1[nH]c(Cc2ccc(F)cc2)nc2scc(-c3ccc(F)cc3)c12 was read as PERK inhibitor 0, PABP1 MLLE inh 22, PABP FP inh -2, eIF4E 4G PPI 4 and eIF4H FP inh -5.
Screening Cc1ccc(C)n1-c1nc(=S)[nH][nH]1 returned PERK inhibitor 2, PABP1 MLLE inh 45*, PABP FP inh 3, eIF4E 4G PPI 6 and eIF4H FP inh 22.
Cc1onc2c(=O)n(-c3ccccc3)nc(-c3ccccc3)c12 was read as PERK inhibitor 1, PABP1 MLLE inh 4, PABP FP inh -4, eIF4E 4G PPI 6 and eIF4H FP inh 2.
For CCOc1ccc(NC(=O)Cn2c(=O)n(CC3CCCO3)c(=O)c3ccccc32)cc1 (stereo unspecified) the results were PERK inhibitor 1, PABP1 MLLE inh -3, PABP FP inh 55, eIF4E 4G PPI 2 and eIF4H FP inh active.
For COc1ccc(-c2ncncc2-c2ccc(Cl)cc2)c(O)c1 the results were PERK inhibitor 3, PABP1 MLLE inh 0, PABP FP inh 17, eIF4E 4G PPI 83* and eIF4H FP inh 9.
`O=C(COC(=O)c1cccc([N+](=O)[O-])c1)NCC1CCCO1` (stereo unspecified) gave PERK inhibitor 1, PABP1 MLLE inh -8, PABP FP inh 56*, eIF4E 4G PPI -2 and eIF4H FP inh active.
Screening CN(Cc1ccc(Cl)cc1)C(C(=O)NC1CCCCC1)c1ccnc2ccccc12 (stereo unspecified) returned PABP1 MLLE inh -9.
COC(=O)CCCC1=CC2=CC(=O)C(C)(OC(=O)c3cccs3)C(=O)C2=CN1C1CC1 (stereo unspecified) was read as PABP1 MLLE inh 19, PABP FP inh 55*, eIF4E 4G PPI -1 and eIF4H FP inh 87*.
`O=C(c1ccccc1)N(CCO)Cc1cc2cc3c(cc2[nH]c1=O)OCCO3` gave PERK inhibitor 0, PABP1 MLLE inh 57*, PABP FP inh inconclusive, eIF4E 4G PPI 1 and eIF4H FP inh -7.
Screening COC(=O)c1ccc(OC(=O)/C=C/c2ccco2)cc1 returned PABP1 MLLE inh -8, PABP FP inh 10 and eIF4H FP inh 10.
For COc1ccccc1-c1nnn(CC#N)n1 the results were PERK inhibitor 0, PABP1 MLLE inh 0, PABP FP inh 3, eIF4E 4G PPI 3 and eIF4H FP inh 7.
Screening CS(=O)(=O)c1ccc(C(=O)N2CCc3ccccc3C2)cc1 returned PERK inhibitor 0, PABP1 MLLE inh 0, PABP FP inh 69, eIF4E 4G PPI -5 and eIF4H FP inh active.
For CCN(CC)S(=O)(=O)c1ccc(C)c(NC(=O)CN2CCN(Cc3ccccc3)CC2)c1 the results were PERK inhibitor -1, PABP1 MLLE inh 0, PABP FP inh -4, eIF4E 4G PPI 1 and eIF4H FP inh 2.
Screening Cc1[nH]n(-c2ccccc2)c(=O)c1N=Nc1ccccc1O returned PERK inhibitor 1, PABP1 MLLE inh -4, PABP FP inh 9, eIF4E 4G PPI -6 and eIF4H FP inh 12.
`Cc1ccc(-c2c(C)c(-c3ccc(F)cc3)nc(N)c2C#N)o1` gave PERK inhibitor 0, PABP1 MLLE inh 1, PABP FP inh 75*, eIF4E 4G PPI 6 and eIF4H FP inh 76*.
CCCSc1nc(C)cc(C)c1S(=O)(=O)c1ccccc1C was read as PERK inhibitor 1, PABP1 MLLE inh 0, PABP FP inh 0, eIF4E 4G PPI -1 and eIF4H FP inh -4.
Screening O=C(N/N=C/c1ccc([N+](=O)[O-])o1)C1CCCC1 returned PABP1 MLLE inh 12, PABP FP inh 14 and eIF4H FP inh 23.
Screening CSc1ccc(CN(C)C(=O)c2cccc(S(=O)(=O)NCc3ccccc3)c2)cc1 returned PABP1 MLLE inh 7, PABP FP inh 57* and eIF4H FP inh 25.
COc1ccc(C(=O)Nc2nc3ccc(S(C)(=O)=O)cc3s2)cc1OC was read as PERK inhibitor 0, PABP1 MLLE inh -8, PABP FP inh 9, eIF4E 4G PPI -5 and eIF4H FP inh -8.
CCCC(=O)NC(=S)Nc1sc2c(c1C(N)=O)CCC2 was read as PERK inhibitor 0, PABP1 MLLE inh 14, PABP FP inh active, eIF4E 4G PPI -3 and eIF4H FP inh 91.
`Cc1ccc(Nc2nc(Oc3ccc(=O)[nH]n3)nc(N(C)C)n2)cc1` gave PERK inhibitor 0, PABP1 MLLE inh 4, PABP FP inh -6, eIF4E 4G PPI 74* and eIF4H FP inh -4.
Screening CN(CCC(=O)c1ccccc1)CCC(=O)c1ccccc1 returned PABP1 MLLE inh 44*, PABP FP inh 0 and eIF4H FP inh 1.
CCOC(=O)c1c(NC(=O)COC(=O)c2ccccn2)sc2c1CCC2 was read as PERK inhibitor 1, PABP1 MLLE inh -15, PABP FP inh 15, eIF4E 4G PPI 6 and eIF4H FP inh 8.
`O=C(COc1ccc(C(=O)c2ccccc2)cc1)Nc1ncccc1O` gave PABP1 MLLE inh 9, PABP FP inh 5 and eIF4H FP inh 9.
`CC1(c2ccc3ccccc3c2)NC(=O)N(CC(=O)N2CCC(C(N)=O)CC2)C1=O` (stereo unspecified) gave PABP1 MLLE inh 7.
COc1ccc(-c2onc3ccc(Cl)cc23)cc1 was read as PERK inhibitor 1, PABP1 MLLE inh 24, PABP FP inh 68*, eIF4E 4G PPI 8 and eIF4H FP inh 51*.
`O=C1C(Cl)=C(N2CCCCCC2)C(=O)N1c1ccc(Cl)cc1` gave PABP1 MLLE inh -8, PABP FP inh -10 and eIF4H FP inh 1.
Screening COc1ccc(/C=C/C(=O)NC(=S)NNC(=O)c2cccs2)cc1 returned PERK inhibitor 0, PABP1 MLLE inh -29, PABP FP inh 64, eIF4E 4G PPI 1 and eIF4H FP inh 5.9*.
CCN(CC)c1ccc(NC2=C(Cl)C(=O)c3ccccc3C2=O)cc1 was read as PERK inhibitor 0, PABP1 MLLE inh 45*, PABP FP inh -5, eIF4E 4G PPI 19 and eIF4H FP inh -4.
For COc1ccc(-n2c(CN3CCC(C(N)=O)CC3)nc3ccc([N+](=O)[O-])cc3c2=O)c(OC)c1 the results were PERK inhibitor 1, PABP1 MLLE inh 1, PABP FP inh 62, eIF4E 4G PPI 6 and eIF4H FP inh active.
For Cc1ccc(NC(=O)CCCOc2ccccc2)cc1S(=O)(=O)N1CCOCC1 the results were PABP1 MLLE inh -10.
For COc1ccccc1NC(=S)NC(=O)C1CC1 the results were PERK inhibitor 0, PABP1 MLLE inh 20, PABP FP inh 0, eIF4E 4G PPI 12 and eIF4H FP inh -5.
For O=C(Nc1ccccc1Cc1ccccc1)c1ccncc1 the results were PABP1 MLLE inh 8, PABP FP inh 2 and eIF4H FP inh -12.
